# A selection: hits, their analogues and other compounds. The true share with any hit is near 4.1%.
# Gli-Sufu antag: antagonists of Gli-Sufu signaling | Sufu-KO-LIGHT fibroblasts, Gli luciferase reporter luminescence | hit rate 0.74% among 340,000 | AID 588413 | inhibition, % at 5 µM;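 active means inhibition above about 55%, limit read from the data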;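 further: 0% = DMSO-treated cells and 100% = wells with medium but no cells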
# 697 NFkB inh: inhibitors of the PMA/ionomycin-induced NF-kB reporter in 697 B cells | inhibition, % at 4 µM | hit rate 0.33% among 330,000 | AID 435022 | 697 B-cell NF-kB luciferase reporter, 16 h; in the data active means inhibition above about 35%
# Jurkat NFkB inh: lowers PMA/ionomycin-induced NF-kB signal in Jurkat cells; PMA/ionomycin-induced NF-kB luciferase reporter, luminescence; hit rate 0.53% among 330,000; AID 435003; inhibition, % at 4 µM; in the data active means inhibition above about 50%
# aSyn UTR inh: 5' untranslated region of α-synuclein, MLPCN primary screen; alpha-synuclein 5'UTR reporter, inhibitor activity; inhibition, % (tested at 7.5 µM); hit rate 0.82% among 300,000; in the data active means inhibition above about 60%;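 further: H4 neuroglioblastoma cells stably carrying SNCA 5'UTR luciferase fusion; 0% = DMSO wells and 100% = positive control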
# Mdm2-MdmX inh: disrupts the human Mdm2-MdmX interaction; inhibition, % at 8 µM; AID 485346; SaOS-2 split-luciferase Mdm2/MdmX complementation, luminescence; O15151+Q00987; hit rate 3% among 330,000;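 active means inhibition of at least 50% at 8 µM in the primary screen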
# Target sequence (O15151 whole entry, looked up): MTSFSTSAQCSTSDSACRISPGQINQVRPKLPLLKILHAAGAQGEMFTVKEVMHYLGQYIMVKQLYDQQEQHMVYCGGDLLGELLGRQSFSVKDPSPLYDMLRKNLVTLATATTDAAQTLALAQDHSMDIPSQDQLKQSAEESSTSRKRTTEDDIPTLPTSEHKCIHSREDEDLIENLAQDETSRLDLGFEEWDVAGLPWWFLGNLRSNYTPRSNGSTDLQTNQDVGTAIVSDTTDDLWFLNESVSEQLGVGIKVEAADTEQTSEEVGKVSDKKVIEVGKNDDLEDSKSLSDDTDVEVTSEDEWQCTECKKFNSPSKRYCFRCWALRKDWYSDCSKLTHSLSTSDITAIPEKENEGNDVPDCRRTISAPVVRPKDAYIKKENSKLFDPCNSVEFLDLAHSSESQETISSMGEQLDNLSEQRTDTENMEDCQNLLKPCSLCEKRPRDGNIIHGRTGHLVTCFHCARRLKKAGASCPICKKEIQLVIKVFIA
# Target sequence (Q00987 whole entry, looked up): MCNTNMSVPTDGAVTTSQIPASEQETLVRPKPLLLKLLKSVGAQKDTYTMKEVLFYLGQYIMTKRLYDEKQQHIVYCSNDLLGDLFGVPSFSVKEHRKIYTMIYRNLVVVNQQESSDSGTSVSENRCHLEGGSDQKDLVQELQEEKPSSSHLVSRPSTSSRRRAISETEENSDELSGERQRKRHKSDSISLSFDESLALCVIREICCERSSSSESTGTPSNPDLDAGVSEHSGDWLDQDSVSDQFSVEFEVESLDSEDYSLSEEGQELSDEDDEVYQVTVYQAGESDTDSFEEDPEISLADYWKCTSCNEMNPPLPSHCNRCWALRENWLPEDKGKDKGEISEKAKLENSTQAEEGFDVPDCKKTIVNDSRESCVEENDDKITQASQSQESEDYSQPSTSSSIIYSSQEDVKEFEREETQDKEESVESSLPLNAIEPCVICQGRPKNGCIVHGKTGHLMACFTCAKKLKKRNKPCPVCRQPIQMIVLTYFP
# KLF5 inh: kruppel-like factor 5 inhibition. DLD-1 KLF5 promoter-luciferase reporter, luminescence. inhibition, % at 5 µM. hit rate 0.23% among 290,000;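 active means inhibition above a per-plate limit of that plate's mean compound inhibition plus 3 SD, cut at about 60% in these data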;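 further: 0% = DMSO wells and 100% = LY294002 at 200 µM; higher means less KLF5 promoter-driven luciferase light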
# Mdm2 MdmX conf: human Mdm2/MdmX binding inhibition, confirmed. shares compounds with Mdm2-MdmX inh. luminescent assay. inhibition, % at 8 µM. hit rate 55% among 10,000. AID 489028; in the data active means inhibition above about 40%
# FLuc counter: full-length luciferase inhibition in Mdm2/MdmX counter-screen; shares compounds with Mdm2-MdmX inh; SaOS-2 full-length luciferase counterscreen, luminescence; inhibition, % at 8 µM; hit rate 77% among 6,200;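 active means mean inhibition at 8 µM reaching about 37%, which flags the compound as non-specific, limit read from the data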;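 further: p53-null SaOS-2 cells with luciferase driven by a doxycycline-inducible promoter; compound on cells about two nights before reading with doxycycline added after day one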
# * marks the source's active call; other numbers are inactive results; · = no result shown.
SMILES,Gli-Sufu antag,697 NFkB inh,Jurkat NFkB inh,aSyn UTR inh,Mdm2-MdmX inh,KLF5 inh,Mdm2 MdmX conf,FLuc counter
CC(=O)O[C@@H]1C[C@H]2C(C)(C)C(=O)C=C[C@]2(C)[C@H]2CC[C@@]3(C)[C@H](c4ccoc4)OC(=O)[C@H]4O[C@]43[C@@]21C,2.0,-142.2,-26.6,15.8,98.1*,12.7,71.2*,33.8
C=CCSC(=C(C#N)C#N)c1cc2c([nH]1)CCCC2,14.5,-22.7,9.3,-41.3,81.1*,-19.9,15.6,·
Cc1cc(C)c2nc(Nc3nc(-c4ccccc4)cc(=O)[nH]3)nc(C)c2c1,-17.1,5.4,2.9,-4.9,71.5*,3.9,23.2,·
CCc1ccc(OCCNc2cc(N3CCNC(C)C3)ccc2[N+](=O)[O-])cc1 (stereo not given),11.7,-1.8,14.5,·,95.2*,·,38.4,75.5*
C=CCc1cccc(/C=N/NC(=O)CNc2ccccc2)c1O,-1.0,11.4,-0.9,73.9*,55.6*,6.7,55.3*,32.9
Cc1sc2ncnc(NCc3ccccc3)c2c1C,-20.6,-67.2,30.4,44.1,67.4*,4.8,18.4,·
N=c1n(CCCOc2ccccc2Cl)c2ccccc2n1CC(N)=O,-4.5,-13.4,-5.9,15.1,64.7*,-2.8,42.5*,62.7*
C/C(CC(=O)Nc1cc(C)ccn1)=N\NC(=O)c1cccc(C)c1,-21.3,10.4,-3.4,-44.6,2.7,9.7,·,·
Cc1ccc(S(=O)(=O)C(NC(=O)c2ccccc2)=C(Cl)Cl)cc1,2.4,-23.5,3.5,-59.9,65.3*,-10.7,23.4,·
Cc1nn(Cc2ccccc2Cl)c2sc(C(=O)Nc3ccccc3N3CCOCC3)cc12,11.7,12.1,18.2,25.3,55.1*,-27.1,60.7*,61.3*
O=C(CN1CCCc2ccccc21)N/N=C/c1ccccc1,-7.5,-29.7,-63.7,-27.6,0.0,-13.4,·,·
CC(C)(C)c1ccc(C(=O)Nc2ccc(NC(=O)c3ccco3)cc2)cc1,1.3,-2.7,8.4,-14.9,50.9*,-10.3,15.7,·
O=C(NCc1ccccc1)c1cccc(NC(=O)C2CCCC2)c1,-0.3,·,·,·,·,·,·,·
CC[C@]12c3[nH]c4ccccc4c3CCN1C(=O)C(CC(=O)NCC13CC4CC(CC(C4)C1)C3)C[C@@H]2C(=O)N1CCN(C(=O)c2ccco2)CC1 (stereo not given in full),13.4,-7.2,13.4,·,37.3,·,·,·
COc1cccc(OCC(=O)Nc2ccccc2C(=O)Nc2ccc(C(=O)O)cc2)c1,-24.6,24.5,-7.3,-2.9,-15.3,-12.0,·,·
COc1ccc2cc3c(N)nn(C(=O)Cc4c[nH]c5ccccc45)c3nc2c1,-9.1,-4.3,45.1,49.0,93.2*,20.5,98.1*,52.1*
COc1cc(/C=C2/SC(=O)N(Cc3ccccc3Cl)C2=O)ccc1OCc1ccncc1,10.0,6.2,15.4,-17.7,50.7*,-13.8,20.5,·
COCc1nnc(NC(C)=O)s1,-2.7,16.0,-18.0,-55.7,-5.0,-32.5,·,·
COc1ccc(CC(=O)Nc2ccc(-c3noc(-c4ccc(Cl)cc4)n3)cc2)cc1,-0.2,6.9,21.9,9.3,91.4*,-6.2,10.3,·
O=C(N/N=C/c1ccccc1O)C1CC(=O)N(c2ccc(F)cc2)C1 (stereo not given),18.3,9.5,7.9,21.9,51.8*,47.2,38.1,43.7*
Cc1cc(N)nc(=O)n1C1CC(O)C(CO)O1 (stereo not given),9.3,·,·,·,·,·,·,·
Cn1c(=O)c(Nc2ccc(Cl)cc2)c2c3c(cccc31)C(=O)c1ccccc1-2,7.5,3.6,18.7,25.1,50.7*,-16.5,15.0,·
CC12CCC(C(=O)CC1=O)C2(C)C (stereo not given),-16.1,·,·,·,·,·,·,·
COc1cc2c(c(OC)c1OC)-c1ccc(SC)c(=O)cc1C(NC=O)CC2 (stereo not given),46.8,·,·,·,·,·,·,·

# Bioassay records: PubChem, several laboratories
